Data reported in PubChem BioAssay (NCATS).
Unmarked numbers belong to inactive results. Inconclusive results are not listed. Where a call stands in place of a potency, no number is given. Activity calls are given as the source filed them. Calls come from the whole dose curve; as a rule, active = well fitted curve in the direction sought with a large enough effect; inconclusive = small, poorly fitted or top-dose-only effect, or another doubt; inactive = no such curve, though single readings can be large; an effect the other way counts as inactive or inconclusive.

Assays:
[1] = target: Arylsulfatase A (Homo sapiens) (UniProt P15289); assay: qHTS screen for enhancers of Arylsulfatase A (ASA1): LOPAC Validation Assay (AID 720538); details: ASA enzyme activity, LOPAC qHTS enhancer assay; series mostly up to 57.5 µM; note: potency is the fitted concentration of half-maximal effect
Sequence of Arylsulfatase A (Homo sapiens) (P15289 whole entry, looked up): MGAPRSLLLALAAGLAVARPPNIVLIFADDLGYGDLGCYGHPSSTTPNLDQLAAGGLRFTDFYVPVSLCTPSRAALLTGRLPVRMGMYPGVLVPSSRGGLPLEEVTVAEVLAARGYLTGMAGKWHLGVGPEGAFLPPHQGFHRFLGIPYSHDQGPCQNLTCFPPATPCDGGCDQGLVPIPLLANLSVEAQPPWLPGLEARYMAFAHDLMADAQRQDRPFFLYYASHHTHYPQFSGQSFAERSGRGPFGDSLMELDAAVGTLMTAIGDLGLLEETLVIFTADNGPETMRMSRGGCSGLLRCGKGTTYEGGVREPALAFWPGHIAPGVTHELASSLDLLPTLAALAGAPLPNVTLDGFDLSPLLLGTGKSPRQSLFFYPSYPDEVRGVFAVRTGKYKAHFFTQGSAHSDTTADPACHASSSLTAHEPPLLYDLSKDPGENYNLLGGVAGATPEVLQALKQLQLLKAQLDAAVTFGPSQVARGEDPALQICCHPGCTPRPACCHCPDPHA
Method in brief: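 Cell-based enhancement test: residual ASA activity in SV40-transformed I179S patient fibroblasts is measured by pNCS turnover (0.5mM final, 14h, room temperature) following 48h compound incubation; higher fluorescence indicates activation.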

[2] = qHTS for compounds that reverse cellular toxicity of Amyloid beta (A-beta) peptide in yeast: LOPAC Validation Assay (AID 720559); details: yeast expressing A-beta; series mostly up to 46.1 µM
Method in brief: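 Here, A-beta-toxic yeast grow with test compounds at 30 C for 48 hr before optical density at 600 nm is recorded; data are normalized against DMSO and the FeCl3-clioquinol control.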

[3] = qHTS for Activators of Parkin Expression: LOPAC Validation Assay (NLuc Reporter) (AID 720572); details: Parkin promoter NanoLuc reporter cells, luminescence; series mostly up to 46.1 µM
Method in brief: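 NLuc signal, read 10 min after reagent and following a prior FLuc read, is normalized to DMSO (0) and positive controls (100%). Cells: neuronal Parkin-promoter coincidence reporter line; compounds tested 7-point, 24 h, 37 C, 5% CO2.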

[4] = qHTS for Activators of Parkin Expression: LOPAC Validation Assay (FLuc Reporter) (AID 720573); details: Cell line, PRKN promoter firefly luciferase reporter; series mostly up to 46.1 µM
Method in brief: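 Readout is FLuc luminescence from neuronal reporter cells (Parkin promoter, FLuc plus NLuc) after 24 h compound exposure in dose response. Values normalized to neutral DMSO and positive-control compounds.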

[5] = target: T1, Hexokinase-4 (Homo sapiens) + Glucokinase regulatory protein (Homo sapiens) (UniProt P35557+Q14397); assay: qHTS assay for inhibitors of recombinant human GCK-GKRP interaction: Diaphorase-coupled assay (AID 743205); details: G6PDH/diaphorase resorufin fluorescence; series mostly up to 57.5 µM
T1 sequence (P35557 whole entry, looked up): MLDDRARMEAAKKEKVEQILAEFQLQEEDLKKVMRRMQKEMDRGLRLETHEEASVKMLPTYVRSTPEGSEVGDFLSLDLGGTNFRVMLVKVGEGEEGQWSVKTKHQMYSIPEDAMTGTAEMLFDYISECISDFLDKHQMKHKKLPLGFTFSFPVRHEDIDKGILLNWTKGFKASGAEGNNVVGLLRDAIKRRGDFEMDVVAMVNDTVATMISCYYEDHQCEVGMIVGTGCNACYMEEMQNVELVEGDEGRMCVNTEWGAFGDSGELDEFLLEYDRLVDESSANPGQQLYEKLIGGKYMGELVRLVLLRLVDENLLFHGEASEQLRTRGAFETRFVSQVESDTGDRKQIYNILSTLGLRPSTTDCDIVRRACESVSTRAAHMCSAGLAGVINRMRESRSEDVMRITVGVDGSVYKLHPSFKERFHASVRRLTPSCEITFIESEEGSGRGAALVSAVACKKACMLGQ
T1 sequence (Q14397 whole entry, looked up): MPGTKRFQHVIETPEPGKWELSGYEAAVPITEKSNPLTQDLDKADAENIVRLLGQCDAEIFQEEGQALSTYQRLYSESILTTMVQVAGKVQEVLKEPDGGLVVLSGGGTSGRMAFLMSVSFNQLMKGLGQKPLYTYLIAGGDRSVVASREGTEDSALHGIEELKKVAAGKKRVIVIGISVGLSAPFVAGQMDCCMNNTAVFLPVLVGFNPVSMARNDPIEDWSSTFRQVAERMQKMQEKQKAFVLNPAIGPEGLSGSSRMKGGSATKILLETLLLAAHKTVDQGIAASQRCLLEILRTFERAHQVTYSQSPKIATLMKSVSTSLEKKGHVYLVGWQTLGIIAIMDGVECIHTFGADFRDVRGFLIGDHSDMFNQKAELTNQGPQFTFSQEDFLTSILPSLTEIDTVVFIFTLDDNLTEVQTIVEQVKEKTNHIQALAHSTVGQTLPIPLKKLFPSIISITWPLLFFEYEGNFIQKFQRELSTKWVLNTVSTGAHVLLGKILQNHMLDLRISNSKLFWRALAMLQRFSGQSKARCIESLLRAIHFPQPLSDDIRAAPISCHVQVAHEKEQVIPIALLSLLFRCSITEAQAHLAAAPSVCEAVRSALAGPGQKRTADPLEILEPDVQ
Method in brief: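 Signal derives from resorufin generated by diaphorase, linked to GCK turnover of glucose (5 mM) and ATP (0.4 mM). Enzyme complex was added after a 20-minute compound preincubation and monitored for 30 minutes.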

[6] = target: T1, Hexokinase-4 (Homo sapiens) + Glucokinase regulatory protein (Homo sapiens); assay: qHTS assay for inhibitors of recombinant human GCK-GKRP interaction: ADP-Glo assay (AID 743206); details: ADP-Glo luminescence, 60 min; series mostly up to 76.9 µM
Method in brief: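 Pin-transferred compounds meet a 15 nM GST-GCK/15 nM FLAG-GKRP/2 uM S6P mix (dispense concentrations). ATP is then added to 0.4 mM final with 5 mM glucose, and the reaction runs 60 min at room temperature. ADP is quantified luminescently.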

[7] = target: T1, Hexokinase-4 (Homo sapiens) + Glucokinase regulatory protein (Homo sapiens); assay: qHTS assay for inhibitors of recombinant human GCK-GKRP interaction: HTRF assay (AID 743207); details: recombinant GCK-GKRP HTRF binding, 60 min, with sorbitol-6-phosphate; series mostly up to 57.5 µM
Method in brief: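 Titration screening format: recombinant GST-GCK and FLAG-GKRP at 5 nM, S6P at 2 uM, labelled anti-tag antibodies, 60 min at RT, dual-wavelength HTRF readout.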

[8] = qHTS Assay for Identifying Gametocytocidal Compounds (AID 743244);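 note: actives lower the fluorescent signal which means gametocytes are killed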; details: P. falciparum 3D7 stage III-V gametocytes, alamarBlue, 72 h; max response: stronger effect = lower value
Method in brief: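 In this qHTS viability screen, late-stage 3D7 gametocytes are incubated with compound for 72 h, then with alamarBlue for 24 h; reduced resorufin fluorescence marks killing.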

Structure (SMILES) | Potency [1] | outcome [2] | Potency [3] | Potency [4] | Potency [5] | Potency [6] | Potency [7] | max response [8]
N[C@@H](CS(=O)O)C(=O)O | inactive | inactive | inactive | inactive | inactive | inactive | inactive | 27.3%
N#Cc1cc2nc(O)c(O)nc2cc1[N+](=O)[O-] | inactive | inactive | inactive | inactive | inactive | inactive | inactive | 15.6%
O=C(O)c1ccccc1Nc1ccccc1 | inactive | inactive | inactive | inactive | inactive | inactive | inactive | 4.62%
O=C(O)C1=CCCN(CCON=C(c2ccccc2)c2ccccc2)C1 | inactive | inactive | inactive | inactive | inactive | inactive | inactive | -12.8%
CCOC(=O)C12CC1/C(=N/O)c1ccccc1O2 (stereo not drawn) | inactive | inactive | inactive | inactive | inactive | inactive | inactive | 0.715%
NC(C(=O)N[C@@H]1C(=O)N2C(C(=O)O)=C(Cl)CS[C@H]12)c1ccccc1 (stereo partly drawn) | inactive | inactive | inactive | inactive | inactive | inactive | inactive | 8.93%
CCCCC[C@H](CC(=O)NO)C(=O)N[C@H](C(=O)N1CCC[C@H]1CO)C(C)C | inactive | inactive | inactive | inactive | inactive | inactive | inactive | 14.1%
Nc1ncnc2c1ncn2C1CCCO1 (stereo not drawn) | 2.69 µM (active) | inactive | inactive | inactive | inactive | inactive | inactive | -5.04%
Cc1ccc([N+](=O)[O-])cc1S(=O)(=O)N(C)C | inactive | inactive | inactive | inactive | inactive | inactive | inactive | 4.81%
COc1cc(/C=C(\C#N)C(=O)c2ccc(O)c(O)c2)cc(I)c1O | 21.3 µM (active) | inactive | inactive | inactive | inactive | inactive | inactive | 9.56%
CC(C)C[C@H](NC(=O)C1OC1C(=O)O)C(=O)NCCCCN=C(N)N (stereo partly drawn) | inactive | inactive | inactive | inactive | inactive | inactive | inactive | -4.29%
CC(C)(CO)Cc1cc(C(C)(C)C)c(O)c(C(C)(C)C)c1 | inactive | inactive | inactive | inactive | inactive | inactive | inactive | 9.64%
C[C@H](O)C(=O)C1=Nc2c(nc(N)[nH]c2=O)NC1 | inactive | inactive | inactive | inactive | inactive | inactive | inactive | 13.3%
O=C(O)C1=CCNCC1 | inactive | inactive | inactive | inactive | inactive | inactive | – | 2.03%
CC(=O)NNC(=O)N1Cc2ccccc2Oc2ccc(Cl)cc21 | inactive | inactive | inactive | inactive | inactive | – | inactive | 7.75%
O=C(O)/C=C/c1ccc(O)c(O)c1 | inactive | inactive | inactive | inactive | inactive | inactive | – | 8.93%
CSc1nc(N)c2ncn([C@@H]3O[C@H](COP(=O)(O)OP(=O)(O)O)C(O)[C@H]3O)c2n1 (stereo partly drawn) | inactive | inactive | inactive | inactive | inactive | inactive | – | 18.1%
O=C(O)c1cc(=O)cc(C(=O)O)[nH]1 | inactive | inactive | inactive | inactive | inactive | – | inactive | –
